Measured values: PubChem BioAssay (NCI)
About 83,000 compounds went through this panel and 20% of them were active in at least one assay; those are over-represented in the sample as a whole.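 Method: cells in 96-well plates; compound added at one concentration; 48 h incubation; percent growth measured; values under 10 scored active.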 Calls of active or inactive are those of the source.

test system: HL-60(TB) leukemia; assay: NCI-60 one-dose screen, 48 h (100 = growth as untreated, 0 = no growth, -100 = all killed); details: 10 µM unless noted

SMILES	growth
O=C(NO)c1ccc(Cn2c(=O)n(CCc3ccc(O)cc3)c(=O)c3ccccc32)cc1	89.3% (inactive)
COc1cc(C2=NNC(c3ccc(N(C)C)cc3)C2)cc(OC)c1OC (stereo not given)	-33.6% (active)
Cc1cc(-c2ccc(N=Nc3c(S(=O)(=O)O)cc4cc(S(=O)(=O)O)cc(N)c4c3O)c(C)c2)ccc1N=Nc1cc(S(=O)(=O)O)c2ccccc2c1O	98.7% (inactive)
OCCN1CCOCC1	121% (inactive)
C[Si](C)(C)C(c1ccccc1)c1ccccc1	80.5% (inactive)
CCc1ccc2nc(NC(=O)Cc3csc(NC(=O)c4ccco4)n3)sc2c1	74.2% (inactive)
CN1CCN(CCOc2ccc(-c3cnc4c(-c5ccc(F)cc5)cnn4c3)cc2)CC1	2.46% (active)
COc1ccc(-c2c(C(=O)NS(C)(=O)=O)n(Cc3cccc(C(F)(F)F)c3)c3ccccc23)cc1	102% (inactive)
CC(C)CCSc1nc(N)nc2nc[nH]c12	76.7% (inactive)
Cc1cc2c(-c3nc4ccccc4[nH]3)c(O)c(O)cc2c(O)c1-c1c(C)cc2c(-c3nc4ccccc4[nH]3)c(O)c(O)cc2c1O	-11.2% (active)
CC(C)N(Cc1ccccc1)c1c(Cl)ssc1=O	113% (inactive)
Cc1c(NCC(=O)Nc2nc3ccccc3[nH]2)c(=O)n(-c2ccccc2)n1C	98.5% (inactive)
COc1cc(/C=C/C(=O)c2cccc(-n3cc(-c4ccc(Cl)cc4)[nH]c3=O)c2)ccc1O	-19.9% (active)
COC(=O)c1ccc2c(c1)c1c(C)c3ccncc3c(C)c1n2C	32.5% (inactive)
Cc1nc(Nc2ccc(Cl)cc2)c2cnn(-c3ccccc3)c2n1	102% (inactive)
Cc1[nH]n(C(N)=S)c(=O)c1N=Nc1ccc(F)c(Cl)c1	90.6% (inactive)
O=Cc1cc2ccccc2nc1Nc1nccs1	99.5% (inactive)
COc1cc(/C=N/NC(=O)Cn2c(C(C)C)nc3ccccc32)ccc1O	85.2% (inactive)
Cn1cc(-c2nc3c(F)cc4[nH]ncc4c3c3c2CCCC3)c(C(F)(F)F)n1	-11.2% (active)
CCn1cc(Cc2cc(C(=O)Nc3cc4cc(OC)c(OC)cc4c(C)n3)ccc2Cl)cn1	13.9% (inactive)

SMILES	growth
O=C(COc1ccc(/C=C2\Oc3ccccc3C2=O)cc1)Nc1nccs1	-36.2% (active)
Clc1nccc2c(-c3csc(-c4c[nH]c5ccc(Br)cc45)n3)c[nH]c12	9.77% (active)
Cc1n(Cc2ccc3ccccc3c2)c2ccccc2[n+]1Cc1ccc2ccccc2c1	-60.3% (active)
COc1ccc(-c2cn[nH]c2-c2cc(OC)c(OC)c(OC)c2)cc1	-21.2% (active)
O=C(O)CCCl	107% (inactive)
COc1ccc(-c2cc(-c3ccc(Cl)cc3)nc(NCCCCNc3ccnc4cc(Cl)ccc34)n2)cc1	16.7% (inactive)
CCC1(C)OC(=O)NC1=O (stereo not given)	112% (inactive)
CC(=O)Oc1ccc(C(OC(C)=O)OC(C)=O)cc1	90.3% (inactive)
C=C1C(=O)O[C@H]2[C@H]1CC/C(COC(=O)NCc1cn(C)c3ccccc13)=C\CC[C@@]1(C)O[C@@H]21	-48.5% (active)
Nc1ccccc1NC(=O)c1ccc(CN2CCC/C(=C\c3cccc(Cl)c3)C2=O)cc1	-24.5% (active)
CCOC(=O)CNC(=O)C1(NC(=O)CNC(=O)OCc2ccccc2)CCCC1	87.5% (inactive)
Nc1ccc2c(c1)C(=O)NC2=O	71.1% (inactive)
COC(=O)/C=C1\S/C(=N\Nc2ccc([N+](=O)[O-])cc2[N+](=O)[O-])N(C2CCCCC2)C1=O	8.63% (active)
CNc1ccc(NC)c2c1C(=O)c1ccccc1C2=O	87.3% (inactive)
O=[N+]([O-])c1ccc(N=Nc2c(NNc3ccc([N+](=O)[O-])cn3)cc(S(=O)(=O)O)c3ccccc23)nc1	94.9% (inactive)
O=C(Nc1ccc(NC(=O)c2cc(=O)[nH]c3ccccc23)cc1)Nc1cccc(C(F)(F)F)c1	99.8% (inactive)
CN1C(=O)N(C)C2C1NN=c1s/c(=C\c3ccccc3F)c(=O)n12 (stereo not given)	-46.5% (active)
Nc1ccccc1-c1ccc(-c2ccc(Cl)cc2)c2c1[nH]c1ccccc12	70.9% (inactive)
Cc1cc(Cl)nc(NCc2cc(Nc3ccnc4cc(Cl)ccc34)ccc2F)n1	42.4% (inactive)
C=C(C)[C@@H]1CC[C@]2(C(=O)OC)CC[C@]3(C)[C@H](CC[C@@H]4[C@@](C)(CC/C(N)=N/O)[C@H](C(=C)C)CC[C@]43C)[C@@H]12	92.2% (inactive)
